Consider 40 compounds from PubChem BioAssay (Tox21).

Records with an inconclusive call do not appear. Where a call stands in place of a potency, no number is given. Active and inactive are the calls of the source. Calls come from the whole dose curve; as a rule, active = well fitted inhibition curve with a large enough effect in the repeat runs; inconclusive = weak or mixed curves, or effect the other way; inactive = no such curve, though single readings can be large or run the other way. Where a SMILES comes first, the peptide text is derived from it. [ ]: non-standard residue; d: D form. pGlu = O=C1CC[C@@H](C(=O)O)N1

For this assay, the target named is Nuclear receptor subfamily 1 group I member 3 (Homo sapiens) (UniProt Q14994). Put plainly: qHTS assay to identify small molecule antagonists of the constitutive androstane receptor (CAR) signaling pathway (AID 1224838).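 Note: HepG2 cells stably expressing hCAR with CYP2B6 luciferase reporter stimulated by CITCO; nearly all actives have a fitted effect of over 40% in size.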 The note with it: HepG2-CYP2B6-hCAR luciferase, CITCO-stimulated, 24 h; series mostly up to 92.4 µM. The text has this: U.S. Tox21 Program National Center for Advancing Translational Sciences [NCATS] NIH Chemical Genomics Center [NCGC] U.S. Environmental Protection Agency [EPA] National Institutes of Environmental Health Sciences [NIEHS] National Toxicology Program [NTP] U.S. Food and Drug Administration [FDA] Tox21 Assay Overview: The constitutive androstane receptor (CAR) is a nuclear receptor which regulates multiple drug metabolizing enzymes (DMEs) and transporters. Activating CAR will generally increase the transcription and subsequent translation of CYP2B6 and CYP3A4. These two DMEs represent about 50% of the drug metabolizing potential in the body. When CAR is deactivated, the metabolizing potential in the body will decrease, subsequently increasing the toxicity in the body or lowering the therapeutic potential of a pro-drug. Recently, there have also been studies performed indicating CARs role in energy metabolism and cancer therapy. Therefore, inhibiting CARs activity could have a potential effect on diabetes and cancer. Identifying environmental toxins and compounds which modulate CAR, through the use of the Tox21 10K compound collection, will be an important step in determining the toxicity and potential therapeutic effects these factors will have on the human body.
Chain of Nuclear receptor subfamily 1 group I member 3 (Homo sapiens) (Q14994 whole entry, looked up): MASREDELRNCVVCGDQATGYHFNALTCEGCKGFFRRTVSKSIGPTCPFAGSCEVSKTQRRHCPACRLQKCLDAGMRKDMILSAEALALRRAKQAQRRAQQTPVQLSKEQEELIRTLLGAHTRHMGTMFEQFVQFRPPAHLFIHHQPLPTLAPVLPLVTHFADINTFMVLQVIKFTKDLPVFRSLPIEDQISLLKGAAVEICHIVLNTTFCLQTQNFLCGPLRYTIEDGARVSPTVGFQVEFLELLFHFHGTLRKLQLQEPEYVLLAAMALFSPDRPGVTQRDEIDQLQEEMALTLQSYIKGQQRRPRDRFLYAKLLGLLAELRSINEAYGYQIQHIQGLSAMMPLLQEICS
Tox21 Assay Protocol Summary: A double-stable (hCAR and CYP2B6-2.2kb) transfected cell line, derived from human hepatoma (HepG2) cells, was utilized for the duration of the quantitative high-throughput screens. The HepG2-CYP2B6-hCAR cells suspended in DMEM culture medium supplemented with 10% FBS, 5 ug/mL blasticidin, 0.5 mg/mL geneticin, 100 U/mL penicillin and 100 ug/mL streptomycin were dispensed at 2500 cells/4 uL/well in 1536-well white solid bottom plates using a Multidrop Combi. After the assay plates were incubated at 37 C/5% CO2 for 4 hrs, 23 nL of compounds at 15 concentrations (from 5-48 columns) or positive control (from 1 to 4 columns) were transferred to the assay plates using a Pintool station. One uL of CITCO, was added using a Flying Reagent Dispenser to generate a final concentration of 50 nM CITCO inside each well. After a 24 hr incubation period at 37 C/5% CO2, four uL of ONE-Glo reagent was added into the assay plates using a Flying Reagent Dispenser. After a 30 min incubation period at room temperature, the luminescence intensity in the assay plates was measured using a ViewLux plate reader.
(Quantitative high-throughput screening tests each substance at several concentrations.)
As for `CC(C)(C)c1ccc(-c2ccc(C(C)(C)C)cc2)cc1`, the Potency entry is “inactive”.
With `Clc1cc(Cl)c(Cl)nc1Cl`, the Potency result is “inactive”.
As to `CC(C)=CCC/C(C)=C/C#N`, the Potency result was “inactive”.
Regarding `O=S(=O)(O)c1cccc2c(S(=O)(=O)O)cccc12`, the Potency result was “inactive”.
The same measure for `Clc1cc(Cl)cc(Cl)c1`: “inactive”; for `CC(C)(CCC(=O)O)C(=O)O`: “inactive”.
For the compound `CCCCc1nc(Cl)c(CO)n1Cc1ccc(-c2ccccc2-c2nn[nH]n2)cc1`, the Potency entry was “inactive”.
For `CCOC(=O)c1cnc2c(cnn2CC)c1NN=C(C)C`, the Potency entry is “inactive”.
In the case of `CO[C@@]1(NC(=O)C(C(=O)O)c2ccc(O)cc2)C(=O)N2C(C(=O)O)=C(CSc3nnnn3C)CO[C@@H]21` (stereo not given in full), the Potency result is “inactive”.
With `CC(C)COC(=O)c1ccc(N)cc1`, the Potency result was “inactive”.
The same measure for `CO/N=C(\C(=O)N[C@@H]1C(=O)N2C(C(=O)O)=C(CSc3nc(=O)c(O)nn3C)CS[C@H]12)c1csc(N)n1`: “inactive”.
As to `CN1CCC(=C2c3ccccc3CCc3cccnc32)CC1`, the Potency result is “inactive”.
The same measure for `COc1cccc(OC)c1C(=O)N[C@@H]1C(=O)N2[C@@H]1SC(C)(C)[C@@H]2C(=O)O`: “inactive”.
The same measure for `CC(C)C1CCC(O)CC1` (stereo not given): “inactive”; for `CCOC(=O)COc1cc(-n2ncc(C(F)(F)F)c(C)c2=O)c(F)cc1Cl`: “inactive”.
In the case of `CC(=O)Oc1cccc(C)c1`, the Potency result is “inactive”.
The same measure for `COc1ccnc(CS(=O)c2nc3cc(OC(F)F)ccc3[nH]2)c1OC` (stereo not given): “inactive”; for `CC(=O)c1ccccc1[N+](=O)[O-]`: “inactive”; for `O=C(O)Cc1csc(-c2ccc(Cl)cc2)n1`: “inactive”.
The value for `O=C(O)CCCC[P+](c1ccccc1)(c1ccccc1)c1ccccc1` was “inactive”; that for `CC[N+](CC)(CC)CCOc1cccc(OCC[N+](CC)(CC)CC)c1OCC[N+](CC)(CC)CC` was “inactive”.
The same measure for `Cc1onc(-c2c(Cl)cccc2Cl)c1C(=O)Cl`: “inactive”; for `CCCCOCCOC(=O)COc1cc(Cl)c(Cl)cc1Cl`: “inactive”.
Turning to `NC(=O)Cc1cccc2ccccc12`, the Potency entry was “inactive”.
For the compound `C[N+]12CCC(CC1)C(OC(=O)C(O)(c1ccccc1)c1ccccc1)C2` (stereo not given), the Potency entry is “inactive”.
The same measure for `Cc1ccc(C(=O)c2ccc(CC(=O)O)n2C)cc1`: “inactive”.
In the case of `CCCO[Si](OCCC)(OCCC)OCCC`, the Potency result was “inactive”.
The value for `CNC(=O)Nc1ccc(Cl)c(Cl)c1` was “inactive”; that for `COc1ccccc1OCC1CNC(=O)O1` (stereo not given) was “inactive”.
For `CCCCCC(=O)OCCc1ccccc1`, the Potency result was “inactive”.
Consider `CO[Si](C)(OC)c1ccccc1`, for which the Potency entry was “inactive”.
With `CC(C#N)(CCC(=O)O)N=NC(C)(C#N)CCC(=O)O` (stereo not given), the Potency entry was “inactive”.
The same measure for `CC(=O)C1CCCCC1=O` (stereo not given): “inactive”; for `CN(C)CCN(C)CCN(C)C`: “inactive”.
The same measure for `CN1C(C)(C)CC(O)CC1(C)C`: “inactive”; for `COc1cc(C(=O)NCc2ccc(OCCN(C)C)cc2)cc(OC)c1OC`: “inactive”; for `CCN(CC#N)c1cccc(C)c1`: “inactive”.
Consider `CCNC(=O)[C@@H]1CCCN1C(=O)[C@H](CCCN=C(N)N)NC(=O)[C@H](CC(C)C)NC(=O)CNC(=O)[C@H](Cc1ccc(O)cc1)NC(=O)[C@H](CO)NC(=O)[C@H](Cc1c[nH]c2ccccc12)NC(=O)[C@H](Cc1cnc[nH]1)NC(=O)[C@@H]1CCC(=O)N1` ([pGlu]HWSYGLRP-NHEt), for which the Potency entry was “inactive”.
The value for `CCC(C(=O)NC(=O)NC(C)=O)c1ccccc1` (stereo not given) was “inactive”.
Take `CC(C)(C)C(=O)c1ccccc1`: the Potency entry was “inactive”.
